This is part of a sample that, as a whole, favours compounds with a hit. Of some 83,000 tested, about 20% had one in any assay.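 Results are percent growth after 48 hours of single-concentration exposure. 100 means growth as in untreated cells, lower positive values show inhibition; negative values down to -100 show cell death.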 Unmarked numbers belong to inactive results. The source made the active and inactive calls. The calls were made as follows: active = growth percent below 10; inactive = the rest.
system: MDA-MB-231 breast; assay: NCI-60 one-dose screen, 48 h (100 = growth as untreated, 0 = no growth, -100 = all killed); settings: 10 µM unless noted

Point of comparison: `CNC(=O)Nc1ccc(Nc2cc(-c3ccc(-n4cccn4)cc3)[nH]n2)c(C)c1`, growth 123%. Against it:
- C=C(C=O)[C@@H]1CC[C@]2(C(=O)O)CC[C@]3(C)C(CC[C@@H]4[C@@](C)(CCC#N)[C@H](C(=C)C=O)CC[C@]43C)[C@@H]12 (stereo partly drawn) — lower, 43.8%
- NCCNC(=O)c1cccc(COc2ccccc2NC(=O)c2cc(Cl)c(Cl)[nH]2)c1 — lower, 106%
- COc1ccc(C2c3[nH]c4ccc(Cl)cc4c3CCN2c2oc(CO)nc2C#N)cc1 (stereo not drawn) — lower, 59.7%
- CN(C)c1ccc(-c2cc(-c3c[nH]c4ccccc34)nc(N)c2C#N)cc1 — lower, 36%
- COc1ccccc1/C=C1\Oc2ccc(O)c(O)c2C1=O — lower, 94.9%
- CCCCCc1ccc(S(=O)(=O)Nc2cc(-c3csc(N)n3)ccc2OC)cc1 — lower, 92%
- CCCCN1C(=O)/C(=c2\sc3n(c2=O)C2C(NN=3)N(CC)C(=O)N2CC)c2cc(C)ccc21 (stereo not drawn) — lower, 79.5%
- CC(C)[C@H]1c2[nH]c3ccccc3c2C[C@H]2C(=O)N(CCCCCCC(=O)NO)CC(=O)N12 — lower, 92.5%
- O=C(N/N=C\c1ccc(F)cc1)c1ccc2nc(-c3ccc(Br)cc3)[nH]c2c1 — lower, 60.6%
- NC1[C@H]2CN(c3cnc(C(=O)Nc4cc(F)cc5cccnc45)cn3)C[C@@H]12 (stereo partly drawn) — lower, 47.8%
- Cc1ccsc1[C@H]1c2[nH]c3ccccc3c2C[C@H]2C(=O)N(CCCCCCC(=O)NO)CC(=O)N12 — lower, 96.8%
- CC(=O)N(O)CCCCCNC(=O)CCC(=O)N(O)CCCCCNC(=O)CCC(=O)N(O)CCCCCN(CCCCCCCCCC[P+](c1ccccc1)(c1ccccc1)c1ccccc1)CCCCCCCCCC[P+](c1ccccc1)(c1ccccc1)c1ccccc1 — lower, 16.4%
- O=c1nc(Nc2ccc([N+](=O)[O-])cc2O)sc2ccccc12 — lower, 51.8%
- Cc1cc2nc(C(Cl)Cl)nc(-c3ccc(S(=O)(=O)N(C)C)cc3)n2n1 — lower, 12.6%
- C/C(CC1(O)C(=O)Nc2ccccc21)=N\O (stereo not drawn) — lower, 94.8%
- C[C@]12CC[C@H]3[C@@H](CC=C4C[C@@H](O)CC[C@@]43C)[C@@H]1CC[C@@H]2[C@](C)(O)CCc1cccnc1 — lower, 77.2%
- O=C(CSc1nnc(-c2cccs2)n1-c1ccccc1)Nc1ccccc1F — lower, 86.5%
- CC(=C(c1ccc(OCCCN(C)C)cc1)c1ccc(OCCCN(C)C)cc1)c1ccc(Cl)cc1 — lower, 95.4%
- O=C(CSc1nc2ccccc2c(=O)n1-c1ccc(Cl)c(Cl)c1)Nc1ccc(S(=O)(=O)Nc2ccc(Cl)nn2)cc1 — lower, 90.8%
- COC(=O)CCSC1=C(C)C(=O)c2ccccc2C1=O — lower, 75.6%
- CCc1cc(OC(=O)N2CCC(N3CCCCC3)CC2)ccc1Nc1cc(-c2ccc(-n3cccn3)cc2)[nH]n1 — lower, 59.5%
- Cc1cc(=O)[nH]c(O)c1C#N — lower, 98.2%

`O=C(O)c1ccc(-n2c(=O)n(-c3cccc(C(F)(F)F)c3)c(=O)c3cc(-c4ccc(F)cc4F)ccc32)cc1` was tested, and the growth was -25.8% (active).
In the case of `Nn1c(=O)n(-c2cccc(C(F)(F)F)c2)c(=O)c2cc(-c3ccc(F)cc3F)ccc21`, the growth is reported as -10.2% (active).
For `O=C(Nc1cc(C(F)(F)F)cc(C(F)(F)F)c1)Nc1ccc2oc(=O)ccc2c1`, the growth was -9.24% (active).
With `CCN(CC)S(=O)(=O)c1ccc(-c2nc(C(Cl)Cl)nc3cc(C)nn23)cc1` the growth was -0.482% (active).

Compound `Cc1ccc2c(n1)C(=O)C(Cl)=C(Nc1ccc(C(=O)OC(C)(C)C)cc1)C2=O` has a growth of 53.9% [9.25 µM].

system: RXF 393 renal; assay: as above; settings: 10 µM unless noted

Point of comparison: `CC(=C(c1ccc(OCCCN(C)C)cc1)c1ccc(OCCCN(C)C)cc1)c1ccc(Cl)cc1`, growth 80.6%. Against it:
- CNc1sc(S(=O)(=O)NC)nc1S(=O)(=O)c1ccc(C)cc1 — higher, 108%
- COc1cccc(N2CCN(C3=C(Cl)C(=O)c4ncccc4C3=O)CC2)c1 — lower, 64.5%
- O=C1[C@@H]2Cc3c([nH]c4ccccc34)[C@@H](c3ccc(Cl)cc3)N2C(=O)CN1C1CCN(Cc2ccccc2)CC1 — lower, 50.3%
- CC(=O)OCCCCN1C=C/C(=C\C(=O)n2ccc3ccccc32)c2ccccc21 — higher, 115%
- CN1CCN(c2ccc(Nc3nc(NCCNS(=O)(=O)c4ccc5ccccc5c4)c4sccc4n3)cc2)CC1 — lower, 29.4%
- CC1=C(C)C(=O)C(Nc2ccc3c(c2)OCCO3)=C(Br)C1=O — higher, 100%
- C=C(C)[C@@H]1CC[C@]2(C(=O)NC3CCCCC3)CC[C@]3(C)[C@H](CC[C@@H]4[C@@]5(C)CC[C@H](N)C(C)(C)[C@@H]5CC[C@]43C)[C@@H]12 — higher, 93.7%
- C=C1CCc2nc(SCC(=O)O)ccc2N1 — higher, 94.1%
- CN1CCC[C@]2(C)[C@H]3CC[C@@H]4[C@@H]5[C@H]6OC[C@@]5(CCC6(C)C)CC[C@@]4(C)[C@]3(C)CC[C@H]2C1(C)C — lower, 74.5%
- C=C(C=O)[C@@H]1CC[C@]2(C(=O)O)CC[C@]3(C)C(CC[C@@H]4[C@@](C)(CCC#N)[C@H](C(=C)C=O)CC[C@]43C)[C@@H]12 (stereo partly drawn) — lower, 44%
- NCCNC(=O)c1cccc(COc2ccccc2NC(=O)c2cc(Cl)c(Cl)[nH]2)c1 — higher, 93.5%
- COc1ccc(C2c3[nH]c4ccc(Cl)cc4c3CCN2c2oc(CO)nc2C#N)cc1 (stereo not drawn) — lower, 62.8%
- COc1ccccc1/C=C1\Oc2ccc(O)c(O)c2C1=O — higher, 90.2%
- CCCCCc1ccc(S(=O)(=O)Nc2cc(-c3csc(N)n3)ccc2OC)cc1 — higher, 99.7%
- CCCCN1C(=O)/C(=c2\sc3n(c2=O)C2C(NN=3)N(CC)C(=O)N2CC)c2cc(C)ccc21 (stereo not drawn) — lower, 61.2%
- CC(C)[C@H]1c2[nH]c3ccccc3c2C[C@H]2C(=O)N(CCCCCCC(=O)NO)CC(=O)N12 — higher, 87%
- NC1[C@H]2CN(c3cnc(C(=O)Nc4cc(F)cc5cccnc45)cn3)C[C@@H]12 (stereo partly drawn) — lower, 70.6%
- Cc1ccsc1[C@H]1c2[nH]c3ccccc3c2C[C@H]2C(=O)N(CCCCCCC(=O)NO)CC(=O)N12 — higher, 85.9%
- Cc1cc2nc(C(Cl)Cl)nc(-c3ccc(S(=O)(=O)N(C)C)cc3)n2n1 — lower, 59.5%
- C/C(CC1(O)C(=O)Nc2ccccc21)=N\O (stereo not drawn) — higher, 103%
- C[C@]12CC[C@H]3[C@@H](CC=C4C[C@@H](O)CC[C@@]43C)[C@@H]1CC[C@@H]2[C@](C)(O)CCc1cccnc1 — lower, 66.4%
- O=C(CSc1nnc(-c2cccs2)n1-c1ccccc1)Nc1ccccc1F — higher, 90.7%
- O=C(CSc1nc2ccccc2c(=O)n1-c1ccc(Cl)c(Cl)c1)Nc1ccc(S(=O)(=O)Nc2ccc(Cl)nn2)cc1 — higher, 88.1%
- COC(=O)CCSC1=C(C)C(=O)c2ccccc2C1=O — higher, 87.3%
- CCc1cc(OC(=O)N2CCC(N3CCCCC3)CC2)ccc1Nc1cc(-c2ccc(-n3cccn3)cc2)[nH]n1 — lower, 52.5%
- O=C(Nc1cc(C(F)(F)F)cc(C(F)(F)F)c1)Nc1ccc2oc(=O)ccc2c1 — lower, 39.7%
- Cc1cc(=O)[nH]c(O)c1C#N — higher, 114%
- CCN(CC)S(=O)(=O)c1ccc(-c2nc(C(Cl)Cl)nc3cc(C)nn23)cc1 — lower, 13.3%
- CNC(=O)Nc1ccc(Nc2cc(-c3ccc(-n4cccn4)cc3)[nH]n2)c(C)c1 — higher, 141%

In the case of `CCOC(=O)c1c(NC(=O)c2ccc(C(F)(F)F)cc2)sc2c3c(ccc12)OCN(C)C3`, the growth is reported as -70% (active).
For `C#CCN(C)CCCOc1ccc(NCc2ccc(/C=C/C(=O)NO)cc2)cc1Cl`, the growth was -56.2% (active).
In the case of `COc1cc(/C=N\NC(=O)c2ccc3nc(-c4ccc(Br)cc4)[nH]c3c2)cc(OC)c1OC`, the growth is reported as 9.72% (active).
For `CN(C)c1ccc(-c2cc(-c3c[nH]c4ccccc34)nc(N)c2C#N)cc1`, the growth was 2.37% (active).
For `O=C(O)c1ccc(-n2c(=O)n(-c3cccc(C(F)(F)F)c3)c(=O)c3cc(-c4ccc(F)cc4F)ccc32)cc1`, the growth was -1.85% (active).
`Nn1c(=O)n(-c2cccc(C(F)(F)F)c2)c(=O)c2cc(-c3ccc(F)cc3F)ccc21` was tested, and the growth was 3.65% (active).
With `O=C(N/N=C\c1ccc(F)cc1)c1ccc2nc(-c3ccc(Br)cc3)[nH]c2c1` the growth was -12.3% (active).
With `CC(=O)N(O)CCCCCNC(=O)CCC(=O)N(O)CCCCCNC(=O)CCC(=O)N(O)CCCCCN(CCCCCCCCCC[P+](c1ccccc1)(c1ccccc1)c1ccccc1)CCCCCCCCCC[P+](c1ccccc1)(c1ccccc1)c1ccccc1` the growth was -9.88% (active).
`O=c1nc(Nc2ccc([N+](=O)[O-])cc2O)sc2ccccc12` was tested, and the growth was 7.31% (active).
In the case of `Cc1ccc2c(n1)C(=O)C(Cl)=C(Nc1ccc(C(=O)OC(C)(C)C)cc1)C2=O`, the growth is reported as -19.3% [9.25 µM] (active).

From PubChem BioAssay (NCI)
